# Hit rate of the full screen: of about 5,500 compounds, about 2,000 (36%) were called active. Another 18% or so got no clear call; they are omitted. The list shows a part of the results. Values without a mark were called inactive. No stated cut-off is given here; in the data, active means normalized growth mostly below about 0.91 (no sharp cut-off); inconclusive means no clear call, values can overlap the other calls; inactive means mostly above about 0.92.
# Test: chemical genetic growth profiling, strain panel (AID 1159580);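 further: tested at 20 µM; growth read once vehicle control cultures reached saturation at 30 °C; 1 = growth at the plate median or of vehicle wells; lower values mean less growth of the strain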
# Conditions: S. cerevisiae deletion strains, growth OD
compound,measurement,setting,value
CC1=CCCC2C1(C)CCC(C)C2(C)CC/C(C)=C/C[n+]1cn(C)c2c(N)ncnc21 (centres undefined),normalized growth,"locus YAL021C, strain ccr4, hits give low values",0.944
same,normalized growth,"locus YAL026C, strain drs2, hits give low values",0.838 (active)
same,normalized growth,"locus YAL030W, strain snc1, hits give low values",0.986
same,normalized growth,"locus YBL061C, strain skt5, hits give low values",1.01
same,normalized growth,"locus YBR009C, strain hhf1, hits give low values",0.928
same,normalized growth,"locus YBR023C, strain chs3, hits give low values",0.978
same,normalized growth,"locus YBR171W, strain sec66, hits give low values",0.977
same,normalized growth,"locus YBR231C, strain swc5, hits give low values",0.973
same,normalized growth,"locus YBR279W, strain paf1, hits give low values",0.96
same,normalized growth,"locus YCL011C, strain gbp2, hits give low values",0.943
same,normalized growth,"locus YCL016C, strain dcc1, hits give low values",0.932
same,normalized growth,"locus YCL069W, strain vba3, hits give low values",0.961
same,normalized growth,"locus YCR088W, strain abp1, hits give low values",0.991
same,normalized growth,"locus YDL005C, strain med2, hits give low values",0.984
same,normalized growth,"locus YDL040C, strain nat1, hits give low values",0.991
same,normalized growth,"locus YDR001C, strain nth1, hits give low values",0.976
same,normalized growth,"locus YDR069C, strain doa4, hits give low values",1.01
same,normalized growth,"locus YDR137W, strain rgp1, hits give low values",1.17 [resistant] (active)
same,normalized growth,"locus YDR159W, strain sac3, hits give low values",1.06
same,normalized growth,"locus YDR195W, strain ref2",0.992
same,normalized growth,"locus YDR297W, strain sur2, hits give low values",0.996
same,normalized growth,"locus YDR334W, strain swr1, hits give low values",0.988
same,normalized growth,"locus YDR335W, strain msn5, hits give low values",0.955
same,normalized growth,"locus YDR392W, strain spt3, hits give low values",0.452 (active)
same,normalized growth,"locus YEL003W, strain gim4, hits give low values",0.955
same,normalized growth,"locus YEL037C, strain rad23, hits give low values",0.987
same,normalized growth,"locus YEL061C, strain CIN8 (second series), hits give low values",0.976
same,normalized growth,"locus YER015W, strain faa2, hits give low values",0.963
same,normalized growth,"locus YER016W, strain bim1, hits give low values",0.994
same,normalized growth,"locus YER111C, strain swi4, hits give low values",0.984
same,normalized growth,"locus YER155C, strain BEM2 (second series), hits give low values",0.644 (active)
same,normalized growth,"locus YFR010W, strain ubp6, hits give low values",0.996
same,normalized growth,"locus YGL167C, strain pmr1, hits give low values",0.976
same,normalized growth,"locus YGL173C, strain kem1, hits give low values",0.993
same,normalized growth,"locus YGL227W, strain vid30, hits give low values",0.985
same,normalized growth,"locus YGL240W, strain doc1, hits give low values",0.971
same,normalized growth,"locus YGL253W, strain hxk2, hits give low values",0.976
same,normalized growth,"locus YHR013C, strain ard1, hits give low values",0.917
same,normalized growth,"locus YHR027C, strain rpn1, hits give low values",1
same,normalized growth,"locus YHR030C, strain SLT2, hits give low values",0.946
same,normalized growth,"locus YHR079C, strain IRE1, hits give low values",0.951
same,normalized growth,"locus YHR142W, strain chs7, hits give low values",0.881
same,normalized growth,"locus YJL092W, strain hpr5, hits give low values",0.982
same,normalized growth,"locus YJL095W, strain BCK1 (second series), hits give low values",1.01
same,normalized growth,"locus YJL095W, strain BCK1, hits give low values",0.971
same,normalized growth,"locus YJL115W, strain asf1, hits give low values",0.978
same,normalized growth,"locus YJL129C, strain trk1, hits give low values",1
same,normalized growth,"locus YJL154C, strain vps35, hits give low values",0.983
same,normalized growth,"locus YJL164C, strain tpk1, hits give low values",0.935
same,normalized growth,"locus YJL166W, strain qcr8, hits give low values",0.963
same,normalized growth,"locus YJL187C, strain SWE1, hits give low values",0.991
same,normalized growth,"locus YJR066W, strain TOR1, hits give low values",0.94
same,normalized growth,"locus YKL160W, strain elf1, hits give low values",0.929
same,normalized growth,"locus YKR026C, strain gcn3, hits give low values",1.01
same,normalized growth,"locus YKR091W, strain srl3, hits give low values",0.977
same,normalized growth,"locus YLL001W, strain dnm1, hits give low values",0.908
same,normalized growth,"locus YLL026W, hits give low values",0.984
same,normalized growth,"locus YLL041C, strain sdh2, hits give low values",0.987
same,normalized growth,"locus YLR027C, strain aat2, hits give low values",0.986
same,normalized growth,"locus YLR113W, strain HOG1, hits give low values",0.891
same,normalized growth,"locus YLR221C, strain rsa3, hits give low values",1.02
same,normalized growth,"locus YLR258W, strain gsy2, hits give low values",0.969
same,normalized growth,"locus YLR262C, strain YPT6 (second series), hits give low values",1.03
same,normalized growth,"locus YLR320W, strain mms22, hits give low values",1
same,normalized growth,"locus YLR342W, strain FKS1, hits give low values",0.919
same,normalized growth,"locus YLR357W, strain rsc2, hits give low values",0.929
same,normalized growth,"locus YLR370C, strain arc18, hits give low values",0.961
same,normalized growth,"locus YLR384C, strain iki3, hits give low values",0.995
same,normalized growth,"locus YML120C, strain ndi1, hits give low values",0.931
same,normalized growth,"locus YMR058W, strain fet3, hits give low values",0.982
same,normalized growth,"locus YMR125W, strain sto1, hits give low values",0.936
same,normalized growth,"locus YMR129W, hits give low values",0.995
same,normalized growth,"locus YMR205C, strain PFK2, hits give low values",0.925
same,normalized growth,"locus YMR231W, strain pep5, hits give low values",1.02
same,normalized growth,"locus YNL071W, strain lat1, hits give low values",0.863 (active)
same,normalized growth,"locus YNL183C, strain NPR1, hits give low values",0.968
same,normalized growth,"locus YNL209W, strain ssb2, hits give low values",0.932
same,normalized growth,"locus YNL248C, strain rpa49, hits give low values",0.98
same,normalized growth,"locus YNL322C, strain KRE1 (second series), hits give low values",0.996
same,normalized growth,"locus YNR049C, strain mso1, hits give low values",0.992
same,normalized growth,"locus YOR001W, strain rrp6, hits give low values",1.01
same,normalized growth,"locus YOR070C, strain gyp1, hits give low values",0.988
same,normalized growth,"locus YOR080W, strain dia2, hits give low values",1
same,normalized growth,"locus YOR083W, strain WHI5, hits give low values",0.908
same,normalized growth,"locus YOR106W, strain vam3, hits give low values",0.883
same,normalized growth,"locus YOR231W, strain MKK1, hits give low values",0.937
same,normalized growth,"locus YOR265W, strain rbl2, hits give low values",0.981
same,normalized growth,"locus YOR270C, strain vph1, hits give low values",0.95
same,normalized growth,"locus YOR290C, strain snf2, hits give low values",0.844 (active)
same,normalized growth,"locus YPL051W, strain arl3, hits give low values",0.942
same,normalized growth,"locus YPL078C, strain atp4, hits give low values",0.896
same,normalized growth,"locus YPL106C, strain sse1, hits give low values",0.973
same,normalized growth,"locus YPL240C, strain hsp82, hits give low values",0.996
same,normalized growth,"locus YPL256C, strain CLN2, hits give low values",0.939
